According to the supplement of paper PMC11732987, “Enantioselective OTUD7B fragment discovery through chemoproteomics screening and high-throughput optimisation” (Communications Chemistry, 2025):

Legend:
Test in all cases: log2 ratio of Biotin-Ahx-Ub-VS probe labelling (fragment/DMSO); higher = less target engagement (more negative = stronger competition), active = hit call of the paper (q ≤ 0.05, log2 ratio ≤ -1)
Conditions in all cases: compound concentration: 200 uM; treatment time: 3 h
[1] = target: T1, ALG13 (UniProt Q9NP73)
T1 sequence (whole entry): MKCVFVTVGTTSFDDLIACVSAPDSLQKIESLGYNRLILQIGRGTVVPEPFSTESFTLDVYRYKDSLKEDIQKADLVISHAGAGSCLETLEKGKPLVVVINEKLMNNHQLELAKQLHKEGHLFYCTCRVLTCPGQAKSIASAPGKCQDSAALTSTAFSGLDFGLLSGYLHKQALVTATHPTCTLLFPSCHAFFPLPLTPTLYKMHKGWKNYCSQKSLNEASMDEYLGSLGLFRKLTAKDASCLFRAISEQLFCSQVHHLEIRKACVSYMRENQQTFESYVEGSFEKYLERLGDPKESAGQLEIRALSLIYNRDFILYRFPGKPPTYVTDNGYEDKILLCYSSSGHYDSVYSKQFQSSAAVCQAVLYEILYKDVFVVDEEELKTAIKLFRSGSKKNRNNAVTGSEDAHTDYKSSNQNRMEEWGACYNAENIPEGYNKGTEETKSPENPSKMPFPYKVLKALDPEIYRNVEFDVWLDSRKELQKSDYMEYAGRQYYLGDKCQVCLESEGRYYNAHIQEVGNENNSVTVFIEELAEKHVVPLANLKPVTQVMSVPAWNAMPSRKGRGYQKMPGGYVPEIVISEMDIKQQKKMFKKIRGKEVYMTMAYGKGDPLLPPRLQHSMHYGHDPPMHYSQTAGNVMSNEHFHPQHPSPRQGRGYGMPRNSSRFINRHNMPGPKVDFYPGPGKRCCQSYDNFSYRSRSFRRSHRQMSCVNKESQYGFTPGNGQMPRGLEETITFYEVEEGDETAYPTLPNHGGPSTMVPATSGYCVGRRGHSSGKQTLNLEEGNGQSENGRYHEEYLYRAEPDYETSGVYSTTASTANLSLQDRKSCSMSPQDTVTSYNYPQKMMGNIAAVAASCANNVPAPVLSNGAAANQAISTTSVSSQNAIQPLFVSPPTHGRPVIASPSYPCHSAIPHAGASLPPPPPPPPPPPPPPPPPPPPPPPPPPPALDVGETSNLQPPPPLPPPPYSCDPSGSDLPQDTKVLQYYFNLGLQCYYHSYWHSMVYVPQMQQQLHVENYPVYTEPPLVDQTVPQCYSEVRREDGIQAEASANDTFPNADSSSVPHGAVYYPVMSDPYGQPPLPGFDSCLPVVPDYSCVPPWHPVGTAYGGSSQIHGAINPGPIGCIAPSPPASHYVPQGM
Outline: (§1)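 Each value is an average log2 ratio of fragment to vehicle, tested by unpaired t-test. The underlying Spectronaut label-free quantities were global-median-normalised, and only proteins with ≥2 unique peptides were included. Triplicate HEK293T lysate samples (495 µg) were exposed to fragment at 200 µM or vehicle for 3 h, then to Biotin-Ahx-Ub-VS at 0.5 µM final for 1 h, before NeutrAvidin enrichment of labelled DUBs, LysC and trypsin digestion, and diaPASEF LC-MS/MS.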

[2] = target: ATXN3 (UniProt P54252)
Outline: as §1

[3] = target: T2, BAP1 (UniProt Q92560)
T2 sequence (whole entry): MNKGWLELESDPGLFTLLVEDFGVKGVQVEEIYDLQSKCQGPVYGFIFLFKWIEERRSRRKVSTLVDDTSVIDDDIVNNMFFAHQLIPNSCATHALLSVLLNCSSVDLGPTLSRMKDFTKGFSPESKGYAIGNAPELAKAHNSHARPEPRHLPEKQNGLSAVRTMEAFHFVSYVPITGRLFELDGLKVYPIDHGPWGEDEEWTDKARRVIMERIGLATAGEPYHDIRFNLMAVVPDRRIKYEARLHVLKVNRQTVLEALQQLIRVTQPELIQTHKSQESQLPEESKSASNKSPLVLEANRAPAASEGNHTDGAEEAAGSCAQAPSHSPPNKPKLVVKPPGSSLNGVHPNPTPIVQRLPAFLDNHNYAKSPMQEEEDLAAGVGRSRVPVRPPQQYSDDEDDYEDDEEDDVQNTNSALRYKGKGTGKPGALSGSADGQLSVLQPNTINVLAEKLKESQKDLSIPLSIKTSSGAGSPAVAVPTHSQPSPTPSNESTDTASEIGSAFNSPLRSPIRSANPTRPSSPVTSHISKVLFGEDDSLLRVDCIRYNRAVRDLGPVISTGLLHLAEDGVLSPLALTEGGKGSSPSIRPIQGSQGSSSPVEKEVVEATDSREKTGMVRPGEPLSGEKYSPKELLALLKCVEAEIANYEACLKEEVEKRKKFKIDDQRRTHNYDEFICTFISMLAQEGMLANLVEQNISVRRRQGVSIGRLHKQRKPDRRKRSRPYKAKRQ
Outline: as §1

[4] = target: EIF3F (UniProt O00303)
Outline: as §1

[5] = target: EIF3H (UniProt O15372)
Outline: as §1

[6] = target: T3, FAM105A (UniProt Q9NUU6)
T3 sequence (whole entry): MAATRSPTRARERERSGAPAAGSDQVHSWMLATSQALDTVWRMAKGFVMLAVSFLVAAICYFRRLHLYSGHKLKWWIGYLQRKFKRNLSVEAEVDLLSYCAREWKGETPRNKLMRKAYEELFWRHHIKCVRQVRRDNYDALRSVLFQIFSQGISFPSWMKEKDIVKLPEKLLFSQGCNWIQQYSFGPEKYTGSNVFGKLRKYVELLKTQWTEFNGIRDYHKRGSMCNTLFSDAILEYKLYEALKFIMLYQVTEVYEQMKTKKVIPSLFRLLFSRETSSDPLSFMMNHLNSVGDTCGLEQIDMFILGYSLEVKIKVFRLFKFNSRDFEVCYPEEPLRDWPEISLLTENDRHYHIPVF
Outline: as §1

[7] = target: OTUB1 (UniProt Q96FW1)
Outline: as §1

[8] = target: T4, OTUD4 (UniProt Q01804)
T4 sequence (whole entry): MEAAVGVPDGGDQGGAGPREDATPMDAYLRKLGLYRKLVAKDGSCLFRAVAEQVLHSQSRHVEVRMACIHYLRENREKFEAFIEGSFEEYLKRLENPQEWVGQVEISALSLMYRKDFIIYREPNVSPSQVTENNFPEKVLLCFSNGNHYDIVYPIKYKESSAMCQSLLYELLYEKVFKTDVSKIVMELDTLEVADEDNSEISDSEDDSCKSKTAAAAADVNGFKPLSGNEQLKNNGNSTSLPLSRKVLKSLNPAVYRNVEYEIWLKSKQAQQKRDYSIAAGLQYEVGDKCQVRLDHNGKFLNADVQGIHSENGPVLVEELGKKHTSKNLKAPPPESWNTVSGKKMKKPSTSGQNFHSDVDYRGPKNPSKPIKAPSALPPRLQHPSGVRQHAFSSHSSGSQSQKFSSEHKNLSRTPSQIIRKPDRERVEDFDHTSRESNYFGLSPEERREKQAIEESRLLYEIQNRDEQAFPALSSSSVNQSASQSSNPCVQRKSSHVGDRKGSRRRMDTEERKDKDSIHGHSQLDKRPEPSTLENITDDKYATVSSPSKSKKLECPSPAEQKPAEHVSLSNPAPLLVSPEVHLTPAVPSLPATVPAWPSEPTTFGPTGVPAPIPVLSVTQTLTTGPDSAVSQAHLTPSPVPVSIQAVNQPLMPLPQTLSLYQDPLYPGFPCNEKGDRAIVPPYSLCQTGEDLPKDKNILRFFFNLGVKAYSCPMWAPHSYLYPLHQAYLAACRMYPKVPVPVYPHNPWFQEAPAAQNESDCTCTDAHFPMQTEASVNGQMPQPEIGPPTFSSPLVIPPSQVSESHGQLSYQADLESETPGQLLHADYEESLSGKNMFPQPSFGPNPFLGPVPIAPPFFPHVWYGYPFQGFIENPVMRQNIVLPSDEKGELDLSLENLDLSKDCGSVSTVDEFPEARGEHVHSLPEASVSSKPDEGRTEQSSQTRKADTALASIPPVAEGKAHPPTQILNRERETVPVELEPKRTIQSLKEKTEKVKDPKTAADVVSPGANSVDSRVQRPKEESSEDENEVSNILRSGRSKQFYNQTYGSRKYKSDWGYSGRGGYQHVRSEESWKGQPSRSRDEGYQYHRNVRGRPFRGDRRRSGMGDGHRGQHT
Outline: as §1

[9] = target: T5, OTUD5 (UniProt Q96G74)
T5 sequence (whole entry): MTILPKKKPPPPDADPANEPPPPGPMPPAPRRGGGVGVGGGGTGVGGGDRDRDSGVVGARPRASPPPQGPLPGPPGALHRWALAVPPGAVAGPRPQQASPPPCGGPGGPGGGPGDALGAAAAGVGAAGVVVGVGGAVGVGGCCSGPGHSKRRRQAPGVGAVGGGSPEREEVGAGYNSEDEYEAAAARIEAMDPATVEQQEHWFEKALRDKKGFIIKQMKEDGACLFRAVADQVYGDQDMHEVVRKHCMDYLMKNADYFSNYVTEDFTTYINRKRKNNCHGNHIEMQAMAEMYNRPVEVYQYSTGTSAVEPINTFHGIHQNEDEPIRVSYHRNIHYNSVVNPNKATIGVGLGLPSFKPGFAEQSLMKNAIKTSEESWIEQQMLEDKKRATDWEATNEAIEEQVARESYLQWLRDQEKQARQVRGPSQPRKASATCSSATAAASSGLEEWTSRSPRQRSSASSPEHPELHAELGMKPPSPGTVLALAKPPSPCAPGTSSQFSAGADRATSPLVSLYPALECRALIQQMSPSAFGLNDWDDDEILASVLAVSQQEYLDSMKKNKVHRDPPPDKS
Outline: as §1

Measured: log2 ratio of Biotin-Ahx-Ub-VS probe labelling

Sequence of OTUB1 (Q96FW1 whole entry): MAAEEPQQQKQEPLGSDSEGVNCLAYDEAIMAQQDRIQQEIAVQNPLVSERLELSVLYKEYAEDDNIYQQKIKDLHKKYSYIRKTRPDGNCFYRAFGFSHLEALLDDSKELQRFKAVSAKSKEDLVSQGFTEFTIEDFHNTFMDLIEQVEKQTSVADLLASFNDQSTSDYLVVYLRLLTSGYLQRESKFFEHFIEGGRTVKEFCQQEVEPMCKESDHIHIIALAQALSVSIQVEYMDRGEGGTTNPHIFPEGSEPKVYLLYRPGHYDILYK
Sequence of EIF3F (O00303 whole entry): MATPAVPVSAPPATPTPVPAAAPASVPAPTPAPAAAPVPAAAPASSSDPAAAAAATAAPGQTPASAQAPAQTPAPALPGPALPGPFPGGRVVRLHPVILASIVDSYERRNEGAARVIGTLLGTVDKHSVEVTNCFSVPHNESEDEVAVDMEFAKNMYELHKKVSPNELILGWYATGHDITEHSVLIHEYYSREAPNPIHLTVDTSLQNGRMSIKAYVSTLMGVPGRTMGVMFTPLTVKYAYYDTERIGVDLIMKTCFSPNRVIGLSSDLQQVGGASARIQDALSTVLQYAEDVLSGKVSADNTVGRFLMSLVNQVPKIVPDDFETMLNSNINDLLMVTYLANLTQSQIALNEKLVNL
Sequence of ATXN3 (P54252 whole entry): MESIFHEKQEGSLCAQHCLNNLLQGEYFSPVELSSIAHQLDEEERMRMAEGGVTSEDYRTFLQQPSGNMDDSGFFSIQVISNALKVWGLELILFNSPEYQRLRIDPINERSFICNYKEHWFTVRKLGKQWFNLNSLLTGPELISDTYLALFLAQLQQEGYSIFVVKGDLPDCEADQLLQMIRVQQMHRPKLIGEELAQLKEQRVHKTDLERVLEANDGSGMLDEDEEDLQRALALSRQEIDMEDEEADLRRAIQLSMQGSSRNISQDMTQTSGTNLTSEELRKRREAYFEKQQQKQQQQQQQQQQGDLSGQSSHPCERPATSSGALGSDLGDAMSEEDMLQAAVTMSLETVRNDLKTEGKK
Sequence of EIF3H (O15372 whole entry): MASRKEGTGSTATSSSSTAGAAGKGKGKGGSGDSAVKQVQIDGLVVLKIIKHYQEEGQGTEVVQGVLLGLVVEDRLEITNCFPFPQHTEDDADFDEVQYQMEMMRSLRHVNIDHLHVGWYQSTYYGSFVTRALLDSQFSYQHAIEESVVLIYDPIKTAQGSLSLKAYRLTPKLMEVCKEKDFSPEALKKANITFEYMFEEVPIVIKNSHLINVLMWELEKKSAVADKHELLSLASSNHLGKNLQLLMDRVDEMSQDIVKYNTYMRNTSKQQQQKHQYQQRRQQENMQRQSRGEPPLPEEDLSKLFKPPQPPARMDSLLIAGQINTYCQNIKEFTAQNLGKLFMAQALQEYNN

Cc1nnc(C(NC(=O)CCl)c2ccccc2)n1C (centres undefined)
inactive: [1] -0.558 | [2] 0.355 | [3] 0.428 | [4] 0.534 | [5] 0.24 | [6] 0.549 | [7] -0.00852 | [8] 0.483 | [9] 0.385
